The campaign covered roughly 1,600 compounds. About 1,500 (94%) were called active. So high a share suggests a set chosen from earlier hits. Not all results are given here. Entries with a potency or affinity are not part of this list. Records with an inconclusive call do not appear.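 The calls were made as follows: active = signal drop with fitted half-maximal concentration at most twice the top valid dose for that sample; inconclusive = flat fit between 30 and 70% inhibition, or poor curve fit; inactive = the rest.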

A short description of this assay: reduction of Shn3 3'UTR-driven luciferase in osteoblasts – cell-based, Clone20 osteoblasts, firefly luciferase, cherry-picked, dose response (AID 624132). The settings on record: Clone20 osteoblast Shn3 3'UTR firefly luciferase, 24 h; series mostly up to 35 µM.
Consider `Cc1cc(C)cc(C(=O)NCC(=O)OCC(=O)NCC(F)(F)F)c1`, for which the activity change, negative = inhibition result was “inactive”.
For the molecule `Nc1c(Br)cc2c(c1Br)C(O)c1ccccc1-2` (configuration not stated), the activity change, negative = inhibition entry was “inactive”.
As to `O=C(CSc1nnc(Nc2ccccc2)s1)NC1CCS(=O)(=O)C1` (configuration not stated), the activity change, negative = inhibition result is “inactive”.
As to `CN(C(=O)CSc1nc(-c2cccs2)nc2ccccc12)C1CCS(=O)(=O)C1` (configuration not stated), the activity change, negative = inhibition entry was “inactive”.
To `CN(CC(=O)NCc1ccc2c(c1)OCO2)S(=O)(=O)c1ccc(Br)s1` belongs “inactive”.
In the case of `Cn1cccc1Cc1nnc(SCC(=O)NCCc2ccccc2)n1-c1ccc(F)cc1`, the activity change, negative = inhibition result is “inactive”.
Then `O=C(NC(NC(=S)Nc1c(Cl)cc(Cl)cc1Cl)C(Cl)(Cl)Cl)OCc1ccccc1` (configuration not stated), with “inactive”; and `COc1ccc(-c2nnn(CC(=O)Nc3ccc4c(c3)OCCO4)n2)cc1OC`, with “inactive”.
On to `O=C(CSc1nc(C(F)(F)F)cc(=O)[nH]1)N1CCCC1`, for which the activity change, negative = inhibition result was “inactive”.
As to `Cc1nc2ncnn2c(C)c1Cc1cccc(F)c1`, the activity change, negative = inhibition result is “inactive”.
As to `CCOC(=O)C1CCN(C(=O)C(C)N(c2ccc(Oc3ccccc3)cc2)S(C)(=O)=O)CC1` (configuration not stated), the activity change, negative = inhibition result is “inactive”.
To `CCOc1ccc(Br)cc1C1=CC(=O)C[C@H](c2ccc(OC)cc2)C1` belongs “inactive”.
Then `COc1ccccc1-n1ccnc(SCC(=O)NCc2ccccc2Cl)c1=O`, with “inactive”; and `Cc1ccc(NC(=O)NCCCN2CCOCC2)cc1`, with “inactive”.
To `Nc1cc(=O)[nH]c(SCC(=O)Nc2cccc([N+](=O)[O-])c2)n1` belongs “inactive”.
On to `CCOC(=O)C1=C(C)N(CCCC(=O)O)C(=O)NC1c1ccc2ccccc2c1` (configuration not stated), for which the activity change, negative = inhibition entry is “inactive”.
To `CCc1c(O)nc(SCC(=O)Nc2ccccc2)n(-c2ccccc2)c1=O` belongs “inactive”; to `O=C(CN1C(=O)C2CCCCC2C1=O)NC1CCCc2ccccc21` (configuration not stated), “inactive”.
For `Cc1cc(Sc2ccc([N+](=O)[O-])cn2)ccc1Br`, the activity change, negative = inhibition result is “inactive”.
To `Cc1ccc(S(=O)(=O)N2CCCCC2)cc1NS(=O)(=O)c1ccccc1F` belongs “inactive”.
For the molecule `O=c1c2ccccc2c(C=Nc2ccccc2O)c(O)n1-c1nccs1`, the activity change, negative = inhibition entry was “inactive”.
With `COc1ccccc1-n1c(SCC(=O)Nc2cc(C)on2)nc2c(c1=O)SCC2`, the activity change, negative = inhibition result is “inactive”.
Then `O=S(=O)(c1ccc(Cl)cc1)n1ccc2cccnc21`, with “inactive”; and `O=C(NCCCn1ccnc1)C(=O)NCC1OCCCN1S(=O)(=O)c1ccccc1` (configuration not stated), with “inactive”.
Regarding `O=C(NCCNC(=O)Oc1cccc2ccccc12)Oc1cccc2ccccc12`, the activity change, negative = inhibition entry is “inactive”.
With `O=C(CSc1nc2ncc(Cl)cc2[nH]1)N1CCOCC1`, the activity change, negative = inhibition result was “inactive”.
To `C[C@@H]1CC=C[C@H]2[C@H]1C(=O)N(Cc1ccccc1)[C@H]2c1cccc([N+](=O)[O-])c1` belongs “inactive”; to `CC(=O)Nc1sc2c(c1-c1nc3ccccc3s1)CCN(C(C)C)C2`, “inactive”; to `COc1cc(C(=O)OCC(=O)NC2CCCCCC2)ccc1OCC(C)C`, “inactive”.
`Cc1ccc(NC(=O)C2CCCN(S(=O)(=O)c3c(C)noc3C)C2)cc1` (configuration not stated): the activity change, negative = inhibition result was “inactive”.
Then `CCO[C@@H]1OC(C(=O)NC2CC2)=C[C@H](c2coc3ccccc3c2=O)[C@H]1CCCO`, with “inactive”.
On to `O=C(Nc1cccc(S(=O)(=O)NC2=NCCC2)c1)C1CC(=O)N(c2ccc3c(c2)OCCO3)C1` (configuration not stated), for which the activity change, negative = inhibition entry is “inactive”.
To `CCOC(=O)CNC(=O)C1(NC(=O)CNC(=O)OCc2ccccc2)CCCC1` belongs “inactive”.
Take `O=C(NNc1ccccc1)C(=O)NNS(=O)(=O)c1ccc(CCCl)cc1`: the activity change, negative = inhibition result is “inactive”.
To `Cc1ccc(C(=O)N2CCN(C)CC2)cc1S(=O)(=O)N1CCCCCC1` belongs “inactive”.
Then `CCN(CC)S(=O)(=O)c1ccc(N(C)Cc2cccc(OC)c2OC)nc1`, with “inactive”; and `Cc1cc(C(=O)Cn2cnc3cc(F)ccc3c2=O)c(C)n1C1CC1`, with “inactive”; and `COc1ccc(S(=O)(=O)N2CCOCC2)cc1NC(=O)COC(=O)CC1CC2CCC1C2` (configuration not stated), with “inactive”.
As to `COc1cc(OC)cc(C(=O)OCC(=O)Nc2ccc(F)cc2F)c1`, the activity change, negative = inhibition result is “inactive”.
Then `Fc1ccccc1N=C1NN=C(c2ccccc2)CS1`, with “inactive”.
Then `Nc1nc(=S)[nH]c2c1C1(CCCCC1)Cc1ccccc1-2`, with “inactive”; and `CCCCCCC#Cc1ccc2c(c1)COc1c3ccccc3nn1-2`, with “inactive”; and `O=C1N/C(=C/c2ccc(N3CCOCC3)o2)C(=O)N1c1ccccc1`, with “inactive”.
Then `Cc1ccccc1N/C(=N/S(=O)(=O)c1ccccc1)c1ccc(F)cc1`, with “inactive”.
`C[C@@H]1CN([C@H](C)CO)C(=O)CCCn2nncc2CO[C@H]1CN(C)S(=O)(=O)c1ccc2c(c1)OCCCO2`: the activity change, negative = inhibition result was “inactive”.
Then `C[C@@H]1CN([C@H](C)CO)C(=O)c2cc(Br)cnc2O[C@H]1CN(C)C(=O)Cc1ccncc1`, with “inactive”; and `Cc1cc(C)n(-c2cc(-n3nc(C)cc3C)ncn2)n1`, with “inactive”; and `OCCNc1nc(Nc2ccc(Cl)cc2)nc(N2CCCC2)n1`, with “inactive”.
To `COc1c(C)cc(C(=O)C2CCCN(C(=O)c3cccc(-n4cccn4)c3)C2)cc1C` (configuration not stated) belongs “inactive”; to `CC1CCN(C(=O)c2ccc(N3C(=O)C4CCC(C)CC4C3=O)cc2)CC1` (configuration not stated), “inactive”.
As for `O=C(Cc1ccccc1)NCCS(=O)c1ccc(Cl)cc1` (configuration not stated), the activity change, negative = inhibition result is “inactive”.
To `CSc1nnc(-c2ccco2)n1-c1ccccc1` belongs “inactive”; to `CCn1nnc2cc(C(=O)Nc3cc(Cl)ccc3C)ccc21`, “inactive”.
In the case of `O=C(CSc1nc2[nH]ncc2c(=O)[nH]1)Nc1ccccc1C(F)(F)F`, the activity change, negative = inhibition entry was “inactive”.
On to `CC(C)c1c(O)c2c(n(-c3ccccc3)c1=O)CCCC2`, for which the activity change, negative = inhibition entry was “inactive”.
Then `Cc1ccc(C(=O)Nc2ccc3c(c2)C(=O)N(CC2CCCO2)C3=O)cc1` (configuration not stated), with “inactive”; and `O=C(CCS(=O)(=O)c1ccccc1)Nc1nc2c(s1)CCCC2`, with “inactive”.
